# Experimental data published in PubChem BioAssay (Tox21).
# Records with an inconclusive call do not appear. A call without a number means that no potency is given here. Calls of active or inactive are those of the source. Calls come from the whole dose curve; as a rule, active = well fitted cell-killing curve with a large enough effect in the repeat runs; inconclusive = weak or mixed curves, or effect the other way; inactive = no such curve, though single readings can be large or run the other way.
# Assay: qHTS assay for small molecule activators of the heat shock response signaling pathway - cell viability counter screen (AID 743209); note: nearly all actives have a fitted effect of over 50% in size
# Details: HSE-bla HeLa viability, CellTiter-Glo luminescence, 5 h; series mostly up to 62.6 µM
# Text: U.S. Tox21 Program National Center for Advancing Translational Sciences [NCATS] NIH Chemical Genomics Center [NCGC] U.S. Environmental Protection Agency [EPA] National Institutes of Environmental Health Sciences [NIEHS] National Toxicology Program [NTP] U.S. Food and Drug Administration [FDA] Tox21 Assay Overview: Various chemicals, environmental and physiological stress conditions may lead to the activation of heat shock response/ unfolded protein response (HSR/UPR). There are three heat shock transcription factors (HSFs) (HSF-1, -2, and -4) mediating transcriptional regulation of the human HSR. To identify the compounds that activate HSR signaling, HSE-bla HeLa cell line (Invitrogen, Carlsbad, CA, USA) containing a beta-lactamase reporter gene under the control of the heat shock response elements was used to screen Tox21 10K compound library. The cytotoxicity of the Tox21 compound library against the HSE-bla HeLa cell line was tested in parallel by measuring the cell viability using CellTiter-Glo assay (Promega, Madison, WI) in the same wells.
# Tox21 Assay Protocol Summary: The CellSensor HSE-bla HeLa cells (Invitrogen, Carlsbad, CA, USA) were dispensed at 1500 cells/6uL/well into 1536-well black wall/clear bottom plates using a Multidrop combi (Thermo Fisher Scientific, Waltham, MA) dispenser. After the assay plates were incubated at 37 C and 5% CO2 overnight, 23 nL of compounds dissolved in DMSO, positive controls or DMSO only was transferred to the assay plate by a Pintool station (Kalypsys, San Diego, CA). The plates were incubated at 37 C for 5 h. After 1 uL of LiveBLAzerTM B/G FRET substrate was added using a Flying Reagent Dispenser (FRD, Beckman Coulter, Indianapolis, IN, USA), the plates were incubated at room temperature for 2.5 h, and fluorescence intensity was measured by an Envision plate reader (PerkinElmer, Shelton, CT). For cell viability readout that measures cytotoxicity, 3 ul/well of CellTiter-Glo reagent was added into the assay plates using a FRD. After 30 min incubation at room temperature, the luminescence intensity in the plates was measured using a ViewLux (PerkinElmer) plate reader.
row,Compound,Potency
1,Clc1cccc(Cl)c1NC1=NCCN1,inactive
2,COc1ccccc1[N+](=O)[O-],inactive
3,COc1c(Cl)ccc(Cl)c1C(=O)O,inactive
4,CC(CN1c2ccccc2Sc2ccccc21)N(C)C (stereo not given),inactive
5,CCN(CC)CCNC(=O)c1ccc(N)cc1,inactive
6,Brc1ccc(Oc2ccc(Br)cc2)cc1,inactive
7,COc1c2ccoc2cc2oc(=O)ccc12,inactive
8,C1CCCNCC1,inactive
9,Cc1ccc([N+](=O)[O-])cc1N,inactive
10,Cc1cccc(C)c1[N+](=O)[O-],inactive
11,CCn1cc(C(=O)O)c(=O)c2cc3c(cc21)OCO3,inactive
12,C=C(CC(=O)O)C(=O)O,inactive
13,CCCCCCCCC(=O)O,inactive
14,C=C(C)CC(C)(C)C,inactive
15,Cc1nnc(NS(=O)(=O)c2ccc(N)cc2)s1,inactive
16,Nc1nc(N)c2nc(-c3ccccc3)c(N)nc2n1,inactive
17,OCc1ccc(Cl)cc1Cl,inactive
18,Cc1ccccc1Cl,inactive
19,NC(N)=S,inactive
20,CC(=O)OC[C@H]1O[C@@](COC(C)=O)(O[C@H]2O[C@H](COC(C)=O)[C@@H](OC(C)=O)[C@H](OC(C)=O)[C@H]2OC(C)=O)[C@@H](OC(C)=O)[C@@H]1OC(C)=O,inactive

row,Compound,Potency
1,C=CC(=O)NCOCCCC,inactive
2,CC1=CC(=O)CC(C)(C)C1,inactive
3,CC(O)CNCC(C)O (stereo not given),inactive
4,CCOC(=O)CC(=O)OCC,inactive
5,CN=C(NC#N)NCCSCc1nc[nH]c1C,inactive
6,OCCOCCOCCOCCOCCO,inactive
7,O=C(c1ccccc1)c1ccc(O)c(O)c1O,inactive
8,CN1Cc2c(N)cccc2C(c2ccccc2)C1 (stereo not given),inactive
9,O=Cc1ccc(CO)o1,inactive
10,Cc1ncc(CO)c(CO)c1O,inactive
11,O=C1C(N(CO)C(=O)NCO)N(CO)C(=O)N1CO (stereo not given),inactive
12,O=C(Cl)c1ccc(C(=O)Cl)cc1,inactive
13,COC(=O)CCCCC(=O)OC,inactive
14,CS(=O)(=O)c1ccc(Cl)cc1,inactive
15,CC(=O)CC(=O)N(C)C,inactive
16,CC(=O)OCc1ccc2c(c1)OCO2,inactive
17,NC(=O)c1ncn([C@@H]2O[C@H](CO)[C@@H](O)[C@H]2O)n1,inactive
18,CC(=O)OC(C)(C)C1CC=C(C)CC1 (stereo not given),inactive
19,Cc1ccc(C)c(S(=O)(=O)O)c1,inactive
20,CCCCCCCC(=O)O,inactive
